Experiment [1] is described as follows: qHTS assay to identify small molecule agonists of the TGF-beta/Smad signaling pathway - cell viability counter screen (AID 1346829). Also: top concentration of the series differs between compounds; nearly all actives have a fitted effect of over 45% in size. In a few lines: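 Same-well cytotoxicity: CellTiter-Glo added after the 2 hr room-temperature beta-lactamase substrate step, luminescence measured 30 min later; cells had 5 hr of compound at 37 C.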
Experiment [2] can be described thus: qHTS assay to identify small molecule agonists of the TGF-beta/Smad signaling pathway (AID 1346859; active = well fitted activation curve with a large enough effect in the signal ratio in the repeat runs, not every such curve was filed as active; the % refers to the signal ratio; also: series mostly up to about 77 µM). In a few lines:
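HEK 293T cells stably carrying a beta-lactamase reporter driven by the Smad binding element were seeded overnight, exposed to DMSO-dissolved compounds for 5 hr at 37 C, 5% CO2, then loaded with FRET substrate for 2 hr at room temperature.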
(In qHTS, concentration-response curves come from the screen itself.)

Experiment [3] has as its target Thyrotropin-releasing hormone receptor (Homo sapiens) (UniProt P34981). The experiment is described as follows: qHTS assay to identify small molecule antagonists of the thyrotropin-releasing hormone receptor (TRHR) signaling pathway (AID 1346877; active = well fitted inhibition curve with a large enough effect in the repeat runs, not every such curve was filed as active; also: series mostly up to about 51 µM). In a few lines:
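Antagonism is measured as suppression of the calcium response to 1 nM TRH in TRHR-HEK293 cells that have been dye-loaded for 2 h at 37 °C after overnight plating. Each compound is tested at 15 concentrations in triplicate.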

For experiment [4] the target is unchanged. Description: qHTS assay to identify small molecule agonists of the thyrotropin-releasing hormone receptor (TRHR) signaling pathway (AID 1346891; calls by dose curve; also: series mostly up to about 58 µM). The procedure, abridged: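 TRHR-expressing HEK293 cells were plated 18 h at 37 °C/5% CO2, loaded with calcium dye 2 h at 37 °C, then given compound in DMSO; fluorescence was read kinetically for 3 min at 1 s intervals.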

Experiment [5] in a line: Human pregnane X receptor (PXR) small molecule agonists, qHTS cell viability counter screen (AID 1346977). Also: nearly all actives have a fitted effect of over 50% in size. In a few lines:
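PXR-Luc HepG2 cells in medium with 5% charcoal-stripped FBS were pre-incubated 5hr, then exposed to compounds for 24hr at 37C. Viability was read in the same wells by CellTiter-Fluor fluorescence, reagent added after 23hr with a 1hr incubation.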

A short description of experiment [6]: Caspase-3/7 induction in HepG2 cells by small molecules, qHTS assay (AID 1346978). Also: nearly all actives have a fitted effect of over 15% in size. In a few lines: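 Wild-type HepG2 cells (2,000/well) were settled 5 h at 37 C, 5% CO2, then exposed to compounds in DMSO for 17 h. Caspase-3/7 activity was read by luminescence 30 min after adding Caspase-Glo 3/7 reagent at room temperature.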
Experiment [7] in a line: Caspase-3/7 induction in CHO-K1 cells by small molecules, qHTS cell viability counter screen (AID 1346979). Also: nearly all actives have a fitted effect of over 35% in size. In a few lines: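 Wild-type CHO-K1 cells were seeded at 1,500 per well, rested 5hr at 37 C, then exposed to compounds in DMSO. After 16hr, CellTiter-Fluor reagent was added and fluorescence read 1hr later as the viability measure.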
A short description of experiment [8]: Caspase-3/7 induction in CHO-K1 cells by small molecules, qHTS assay (AID 1346980). Also: nearly all actives have a fitted effect of over 15% in size. In a few lines:
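Wild-type cells were seeded at 1,500 per well and settled 5 hr at 37 C, 5% CO2, then exposed to DMSO-dissolved compounds for 17 hr. Caspase-Glo 3/7 reagent was added, and luminescence was read after 30min at room temperature.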

Experiment [9] deals with Nuclear receptor subfamily 1 group I member 2 (Homo sapiens) (UniProt O75469). The experiment is described as follows: Human pregnane X receptor (PXR) small molecule agonists, qHTS assay (AID 1346982). Also: nearly all actives have a fitted effect of over 35% in size. In a few lines:
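Cells: HepG2 stably carrying PXR-Luc. Medium held 5% charcoal-stripped FBS. Compounds in DMSO added after 5 hr plating, incubated 24 hr, then luminescence quantified with ONE-Glo.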

The target in experiment [10] is Cytochrome P450 2D6 (Homo sapiens) (UniProt P10635). The experiment is described as follows: Cytochrome P450 Family 2 Subfamily D Member 6 (CYP2D6) small molecule antagonists: luciferase reporter qHTS assay (AID 1671196). Also: series mostly up to about 120 µM; nearly all actives have a fitted effect of over 50% in size. The procedure, abridged: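 Enzyme and proluciferin substrate were first combined with test chemical for 10 min at room temperature. Adding NADPH regeneration solution started a 1 h reaction, stopped with luciferin detection reagent and read by luminescence 20 min later.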
Background: In a reporter assay the amount or activity of a reporter protein is the signal.

Experiment [11] deals with Cytochrome P450 2C19 (Homo sapiens) (UniProt P33261). The experiment is described as follows: Cytochrome P450 Family 2 Subfamily C Member 19 (CYP2C19) small molecule antagonists: luciferase reporter qHTS assay (AID 1671197). Also: nearly all actives have a fitted effect of over 65% in size. Also: potency is read from the fitted curve at half-maximal effect. As to activity change, negative = inhibition: series mostly up to about 120 µM. In a few lines:
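Quantitative high-throughput screen of the Tox21 library using CYP2C19 with proluciferin substrate. Reaction: NADPH regeneration, 37C, 1 h, after 10 min compound preincubation at room temperature. Readout: luminescence.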

For experiment [12], the target named is Cytochrome P450 1A2 (Homo sapiens) (UniProt P05177). The experiment is described as follows: Cytochrome P450 Family 1 Subfamily A Member 2 (CYP1A2) small molecule antagonists: luciferase reporter qHTS assay (AID 1671199). Also: nearly all actives have a fitted effect of over 50% in size. Also: potency is read from the fitted curve at half-maximal effect. As to activity change, negative = inhibition: series mostly up to about 120 µM. The procedure, abridged: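 Compounds were incubated with CYP1A2 and a luminogenic proluciferin substrate for 10 min at room temperature before the reaction was started with NADPH regeneration solution. After 1 h, detection reagent was added and light output, proportional to CYP activity, was recorded.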

The target of experiment [13] is Voltage-gated inwardly rectifying potassium channel KCNH2 (Homo sapiens) (UniProt Q12809). Description: Human Ether-a-go-go-Related Gene (hERG) channel small molecule antagonists: fluorescence cell-based qHTS assay (AID 1671200).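 Also: hERG-expressing U2OS cells given a thallium stimulus after FluxOR II dye loading; series mostly up to about 77 µM; nearly all actives have a fitted effect of over 50% in size.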 In a few lines:
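U2OS cells expressing the channel were plated at 1000 cells/well, incubated overnight at 37 C, then loaded with FluxOR II thallium-sensitive dye for 1 h at room temperature in the dark, with a further 10 min at room temperature before stimulation.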
On the technique in general: hERG is a cardiac potassium channel; its block is linked to QT prolongation.

Experiment [14] addresses Cytochrome P450 3A4 (Homo sapiens) (UniProt P08684). The experiment is described as follows: Cytochrome P450 Family 3 Subfamily A Member 4 (CYP3A4) small molecule antagonists: luciferase reporter qHTS assay (AID 1671201). The procedure, abridged:
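P450-Glo CYP3A4 system with proluciferin substrate; compounds preincubated 10 min RT with enzyme-substrate mix, then NADPH regeneration added for 1 h RT. Detection reagent 20 min, luminescence read as relative luminescence units.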

Experiment [15] addresses Cytochrome P450 2C9 (Homo sapiens) (UniProt P11712). Description: Cytochrome P450 Family 2 Subfamily C Member 9 (CYP2C9) small molecule antagonists: luciferase reporter qHTS assay (AID 1671198). Also: nearly all actives have a fitted effect of over 50% in size. Also: potency is read from the fitted curve at half-maximal effect. As to activity change, negative = inhibition: series mostly up to about 120 µM. The procedure, abridged: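 CYP2C9 activity was measured with a P450-Glo proluciferin substrate. Enzyme–substrate mix was held with compound for 10 min at room temperature, then NADPH regeneration solution was added for 1 h at 37C. Luciferin product was read as luminescence.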

Experiment [16] deals with Nuclear receptor subfamily 1 group I member 2 (Rattus norvegicus) (UniProt Q9R1A7). Description: Rat pregnane X receptor (rPXR) activation by small molecules, qHTS assay (AID 1346983). Also: nearly all actives have a fitted effect of over 20% in size. The following applies: rPXR luciferase reporter cells, One-Glo luminescence, 24 h; max activation: hits give high values. The procedure, abridged:
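Cell-based rPXR luciferase reporter assay, 2,000 cells per well, rested 5hr at 37 C before compound addition in DMSO, then 24 hr at 37 C. One-Glo reagent was added and luminescence read after 30 min at room temperature.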

Experiment [17] deals with Nuclear receptor subfamily 1 group I member 2 (Homo sapiens) (UniProt O75469). Description: CYP3A4 induction through human pregnane X receptor (PXR) by small molecules, qHTS assay (AID 1346984). Also: nearly all actives have a fitted effect of over 40% in size. In a few lines:
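Quantitative HTS in DPX-2 cells, i.e. HepG2 transfected with PXR response element and CYP3A4-promoter luciferase. Compounds in DMSO incubated 24hr at 37C; then P450-Glo CYP3A4 substrate, 3uM final, 3hr; One-Glo luminescence.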

The target is the same in experiment [18]. Description: Human pregnane X receptor (PXR) activation by small molecules, qHTS assay (AID 1346985). Also: nearly all actives have a fitted effect of over 40% in size. The procedure, abridged:
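DPX-2 cells (HepG2 co-transfected with a PXR response element and a CYP3A4-promoter luciferase construct) were seeded at 2,000 per well, rested 5 hr at 37C, then exposed to DMSO-dissolved compounds for 24 hr. Activation was read as luciferase luminescence.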

Unmarked numbers belong to inactive results. Records with an inconclusive call do not appear. Active and inactive are the calls of the source. Unless noted, calls follow the shape of the dose curve; as a rule, active = well fitted curve in the direction sought with a large enough effect in the repeat runs; inconclusive = weak or mixed curves; inactive = no such curve, though single readings can be large; an effect the other way counts as inactive or inconclusive.
% is scaled to controls: 0 for no effect and ±100 for the full control effect.

Voltage-gated inwardly rectifying potassium channel KCNH2 (Homo sapiens), sequence (Q12809 whole entry, looked up): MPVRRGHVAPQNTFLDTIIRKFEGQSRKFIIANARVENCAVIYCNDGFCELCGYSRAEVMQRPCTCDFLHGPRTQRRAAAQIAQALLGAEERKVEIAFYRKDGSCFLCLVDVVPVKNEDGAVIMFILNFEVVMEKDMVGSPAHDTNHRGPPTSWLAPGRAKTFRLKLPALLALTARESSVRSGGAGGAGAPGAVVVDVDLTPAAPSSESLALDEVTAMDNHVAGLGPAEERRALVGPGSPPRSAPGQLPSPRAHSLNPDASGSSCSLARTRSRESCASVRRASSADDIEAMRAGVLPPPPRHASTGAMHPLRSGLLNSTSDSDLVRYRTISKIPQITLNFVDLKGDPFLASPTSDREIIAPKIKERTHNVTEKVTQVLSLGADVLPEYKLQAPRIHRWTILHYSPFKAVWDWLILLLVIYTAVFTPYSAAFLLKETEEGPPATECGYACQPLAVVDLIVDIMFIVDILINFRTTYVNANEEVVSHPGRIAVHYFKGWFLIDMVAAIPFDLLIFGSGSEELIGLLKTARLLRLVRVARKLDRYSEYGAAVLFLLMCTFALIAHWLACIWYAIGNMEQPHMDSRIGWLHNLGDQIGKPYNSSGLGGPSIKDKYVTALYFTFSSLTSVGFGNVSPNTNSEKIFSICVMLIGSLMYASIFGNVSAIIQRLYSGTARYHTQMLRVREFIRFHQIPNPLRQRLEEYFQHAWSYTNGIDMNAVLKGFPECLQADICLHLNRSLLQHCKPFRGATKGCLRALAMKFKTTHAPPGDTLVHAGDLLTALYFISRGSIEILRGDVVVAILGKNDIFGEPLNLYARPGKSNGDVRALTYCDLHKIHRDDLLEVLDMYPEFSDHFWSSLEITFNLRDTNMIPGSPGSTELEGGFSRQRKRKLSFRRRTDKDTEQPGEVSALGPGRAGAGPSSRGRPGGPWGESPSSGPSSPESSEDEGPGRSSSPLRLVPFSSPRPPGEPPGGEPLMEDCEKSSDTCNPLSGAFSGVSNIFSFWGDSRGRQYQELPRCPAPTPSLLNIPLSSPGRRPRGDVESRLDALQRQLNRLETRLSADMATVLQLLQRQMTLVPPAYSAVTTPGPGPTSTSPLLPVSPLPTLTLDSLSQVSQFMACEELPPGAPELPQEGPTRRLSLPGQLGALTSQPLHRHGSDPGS
Thyrotropin-releasing hormone receptor (Homo sapiens), sequence (P34981 whole entry, looked up): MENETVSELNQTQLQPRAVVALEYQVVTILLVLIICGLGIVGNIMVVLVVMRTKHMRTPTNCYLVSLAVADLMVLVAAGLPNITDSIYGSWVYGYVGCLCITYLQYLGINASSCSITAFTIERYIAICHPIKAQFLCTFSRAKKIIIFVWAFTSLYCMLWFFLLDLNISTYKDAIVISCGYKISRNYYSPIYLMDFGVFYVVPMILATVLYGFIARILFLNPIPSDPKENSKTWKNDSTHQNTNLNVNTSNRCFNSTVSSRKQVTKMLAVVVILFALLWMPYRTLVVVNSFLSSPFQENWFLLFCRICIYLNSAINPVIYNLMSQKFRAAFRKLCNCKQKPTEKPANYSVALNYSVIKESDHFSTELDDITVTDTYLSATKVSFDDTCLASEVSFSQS
Cytochrome P450 2C19 (Homo sapiens), sequence (P33261 whole entry, looked up): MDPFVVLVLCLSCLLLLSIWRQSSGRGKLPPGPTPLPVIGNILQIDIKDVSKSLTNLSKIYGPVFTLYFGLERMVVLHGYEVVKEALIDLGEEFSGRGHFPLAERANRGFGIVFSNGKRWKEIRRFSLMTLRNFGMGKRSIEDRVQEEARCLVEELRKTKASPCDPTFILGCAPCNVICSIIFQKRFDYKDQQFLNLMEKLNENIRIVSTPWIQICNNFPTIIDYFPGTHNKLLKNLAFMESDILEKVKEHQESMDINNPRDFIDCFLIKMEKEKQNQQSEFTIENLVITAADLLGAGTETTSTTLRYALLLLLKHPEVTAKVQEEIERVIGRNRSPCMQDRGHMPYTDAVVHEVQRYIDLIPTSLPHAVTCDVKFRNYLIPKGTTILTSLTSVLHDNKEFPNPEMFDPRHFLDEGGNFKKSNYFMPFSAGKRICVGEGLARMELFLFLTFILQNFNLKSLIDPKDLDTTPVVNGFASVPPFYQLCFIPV
Cytochrome P450 2D6 (Homo sapiens), sequence (P10635 whole entry, looked up): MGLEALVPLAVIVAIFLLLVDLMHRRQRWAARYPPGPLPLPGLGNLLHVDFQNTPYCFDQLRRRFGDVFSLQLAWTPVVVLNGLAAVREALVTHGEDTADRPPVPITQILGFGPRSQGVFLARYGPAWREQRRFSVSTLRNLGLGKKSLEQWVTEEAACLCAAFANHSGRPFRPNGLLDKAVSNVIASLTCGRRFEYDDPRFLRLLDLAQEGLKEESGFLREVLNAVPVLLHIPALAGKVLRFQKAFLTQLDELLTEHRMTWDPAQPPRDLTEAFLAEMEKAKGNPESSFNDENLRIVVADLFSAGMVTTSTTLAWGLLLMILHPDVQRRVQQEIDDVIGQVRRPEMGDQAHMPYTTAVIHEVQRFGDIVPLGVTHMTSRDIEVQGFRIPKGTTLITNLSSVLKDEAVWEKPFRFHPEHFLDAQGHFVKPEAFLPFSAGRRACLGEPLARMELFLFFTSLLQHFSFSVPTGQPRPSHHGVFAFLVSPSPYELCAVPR
Nuclear receptor subfamily 1 group I member 2 (Homo sapiens), sequence (O75469 whole entry, looked up): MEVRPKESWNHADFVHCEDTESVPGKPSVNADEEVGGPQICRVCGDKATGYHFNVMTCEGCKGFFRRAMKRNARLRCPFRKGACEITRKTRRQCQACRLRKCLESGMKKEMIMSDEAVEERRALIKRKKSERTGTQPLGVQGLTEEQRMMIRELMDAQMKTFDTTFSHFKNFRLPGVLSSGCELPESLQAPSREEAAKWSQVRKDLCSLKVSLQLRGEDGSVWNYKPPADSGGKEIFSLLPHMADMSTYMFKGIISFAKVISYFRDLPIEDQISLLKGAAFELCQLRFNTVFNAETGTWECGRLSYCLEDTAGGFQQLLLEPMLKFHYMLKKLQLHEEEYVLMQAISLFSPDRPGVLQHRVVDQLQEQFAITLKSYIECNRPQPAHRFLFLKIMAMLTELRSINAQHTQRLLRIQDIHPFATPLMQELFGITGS
Cytochrome P450 2C9 (Homo sapiens), sequence (P11712 whole entry, looked up): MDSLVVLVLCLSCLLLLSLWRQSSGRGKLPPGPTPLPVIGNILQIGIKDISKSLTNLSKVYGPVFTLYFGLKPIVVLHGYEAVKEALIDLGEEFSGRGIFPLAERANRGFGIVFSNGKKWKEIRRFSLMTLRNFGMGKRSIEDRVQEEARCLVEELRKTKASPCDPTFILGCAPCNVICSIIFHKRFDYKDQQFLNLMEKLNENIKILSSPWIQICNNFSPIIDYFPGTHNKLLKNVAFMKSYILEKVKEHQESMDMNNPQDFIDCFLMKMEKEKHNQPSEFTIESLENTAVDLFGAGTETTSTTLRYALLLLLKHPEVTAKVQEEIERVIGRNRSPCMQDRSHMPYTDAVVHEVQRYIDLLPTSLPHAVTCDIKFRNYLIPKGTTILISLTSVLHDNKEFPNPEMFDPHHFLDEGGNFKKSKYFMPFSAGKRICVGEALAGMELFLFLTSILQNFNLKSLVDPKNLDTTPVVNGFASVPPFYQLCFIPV
Cytochrome P450 3A4 (Homo sapiens), sequence (P08684 whole entry, looked up): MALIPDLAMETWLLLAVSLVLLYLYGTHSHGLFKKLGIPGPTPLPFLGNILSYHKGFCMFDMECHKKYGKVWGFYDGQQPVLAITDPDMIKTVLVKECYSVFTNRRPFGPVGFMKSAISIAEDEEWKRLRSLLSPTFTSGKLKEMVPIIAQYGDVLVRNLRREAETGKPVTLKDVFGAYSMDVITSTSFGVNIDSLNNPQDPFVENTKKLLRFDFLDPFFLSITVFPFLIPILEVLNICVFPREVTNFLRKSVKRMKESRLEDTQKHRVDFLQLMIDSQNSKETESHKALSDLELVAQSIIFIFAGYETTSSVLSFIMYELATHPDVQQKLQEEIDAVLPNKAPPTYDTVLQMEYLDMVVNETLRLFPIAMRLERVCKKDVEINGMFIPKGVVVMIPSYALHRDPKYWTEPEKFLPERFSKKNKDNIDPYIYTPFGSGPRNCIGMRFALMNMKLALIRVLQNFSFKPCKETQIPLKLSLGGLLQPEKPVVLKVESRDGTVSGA
Cytochrome P450 1A2 (Homo sapiens), sequence (P05177 whole entry, looked up): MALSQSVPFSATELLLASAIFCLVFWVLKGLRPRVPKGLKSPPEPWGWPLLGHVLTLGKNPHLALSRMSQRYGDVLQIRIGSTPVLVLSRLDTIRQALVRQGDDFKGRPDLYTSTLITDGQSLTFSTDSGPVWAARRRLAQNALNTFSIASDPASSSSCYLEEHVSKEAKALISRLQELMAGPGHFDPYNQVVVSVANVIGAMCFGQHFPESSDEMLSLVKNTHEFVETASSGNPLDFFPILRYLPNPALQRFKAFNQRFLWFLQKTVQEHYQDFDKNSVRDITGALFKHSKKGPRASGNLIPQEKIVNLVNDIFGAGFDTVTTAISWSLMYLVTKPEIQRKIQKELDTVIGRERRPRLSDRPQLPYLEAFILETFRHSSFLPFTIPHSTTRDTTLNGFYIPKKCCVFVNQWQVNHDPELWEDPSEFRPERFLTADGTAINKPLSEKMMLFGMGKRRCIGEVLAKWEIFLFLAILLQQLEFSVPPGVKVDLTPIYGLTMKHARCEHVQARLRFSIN
Nuclear receptor subfamily 1 group I member 2 (Rattus norvegicus), sequence (Q9R1A7 whole entry, looked up): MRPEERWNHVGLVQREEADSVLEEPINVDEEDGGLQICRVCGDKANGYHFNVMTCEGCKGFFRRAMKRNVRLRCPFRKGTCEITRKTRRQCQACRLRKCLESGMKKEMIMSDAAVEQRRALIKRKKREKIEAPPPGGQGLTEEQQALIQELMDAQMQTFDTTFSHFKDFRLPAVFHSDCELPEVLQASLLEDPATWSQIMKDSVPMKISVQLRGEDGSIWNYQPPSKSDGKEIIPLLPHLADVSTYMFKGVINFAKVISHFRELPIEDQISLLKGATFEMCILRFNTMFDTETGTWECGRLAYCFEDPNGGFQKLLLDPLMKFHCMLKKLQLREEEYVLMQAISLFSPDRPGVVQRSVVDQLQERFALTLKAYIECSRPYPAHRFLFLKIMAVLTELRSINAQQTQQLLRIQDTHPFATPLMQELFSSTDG

For the molecule `CCN(CCO)c1cccc(C)c1`, the outcome in [1], in [2], in experiment [3], in [4], in experiment [6] and in experiment [8] was inactive. The Potency result in experiment [5], in experiment [7], in [9], in experiment [10] and in experiment [13] was “inactive” each time. Besides, the Potency in [11] is 35.6 µM (active); in experiment [12] it was 28.3 µM (active).

With `CCCCCCCCC(=O)OCC`, the molecule was called inactive in [1], in [2], in experiment [3], in experiment [4], in [6] and in experiment [8]. Besides, the Potency result in experiment [5], in experiment [7], in [9], in [10], in [11] and in experiment [12] was “inactive” each time. For the same molecule, the Potency result in experiment [13] and in experiment [14] was “inactive” in each case.

In the case of `CCOC(=O)CC(CC(=O)OCC)(OC(C)=O)C(=O)OCC`, the outcome in experiment [1], in [2], in [3], in experiment [4], in [6] and in experiment [8] was inactive. Besides, the Potency result in experiment [5], in [7], in [10], in experiment [13] and in experiment [14] was “inactive” each time. Moreover, the results for the Potency in [11] and in [15] were 12.6 µM (active) and 28.3 µM (active), respectively.

As to `Nc1ccc(/C=C/c2ccc(N)cc2S(=O)(=O)O)c(S(=O)(=O)O)c1`, the activity change, negative = cytotoxicity is 12.6% [at 0.29 µM] in experiment [1], 11% [at 0.349 µM] in experiment [5] and 8.5% [at 0.349 µM] in [7]. Besides, the activation in [2] was 1.21% [at 0.29 µM]; in [4] it was 0.0703% [at 0.218 µM]; in experiment [9], -2.19% [at 0.349 µM]. Besides, the activity, negative = inhibition in experiment [3] is -5.44% [at 0.194 µM]. In addition, the caspase activation in experiment [6] was 0.454% [at 0.349 µM]. For the same molecule, the max activation in experiment [16] is -1.81%. In [17], the molecule was called inactive. Further, the Potency entry in experiment [18] is “inactive”. Further, the activity change, negative = inhibition is -0.348% [at 0.435 µM] in experiment [10]; 14.7% [at 0.435 µM] in experiment [11]; 3.26% [at 0.435 µM] in experiment [15]; 12.7% [at 0.435 µM] in experiment [12]; 0.168% [at 0.29 µM] in [13]; 15.4% [at 0.435 µM] in experiment [14].

In the case of `C/C=C(\C)C(=O)OCC/C=C\CC`, the outcome in [1], in [2], in [3], in experiment [4], in experiment [6] and in [8] was inactive. Moreover, the Potency entry in [5], in experiment [7], in experiment [9], in [10], in experiment [11] and in experiment [15] was “inactive” in each case. Moreover, the Potency result in experiment [13] and in [14] was “inactive” in each case.

Take `CCCCCCCCCCCCC`: the result in experiment [1], in experiment [2], in experiment [3], in [4] and in experiment [6] was inactive. The Potency entry in experiment [5], in experiment [7], in experiment [9], in experiment [10], in experiment [11] and in experiment [15] was “inactive” in each case. For the same molecule, the Potency result in experiment [12], in experiment [13] and in experiment [14] was “inactive” each time.

(Values after PubChem BioAssay (Tox21).)
